Data published in PubChem BioAssay AID1035475 (Broad Institute, 2014).
Entries with a potency or affinity are not part of this list. Inconclusive results are not listed. Activity calls are given as the source filed them.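 How the source made its calls: active means fluorescent signal drops by 40% or more, counted as a hit; inconclusive means no clear call, values can overlap the other calls; inactive means the rest, including any activity in the opposite direction.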

Assay: blockers of FN fibrillogenesis by fibroblasts – AH1F cells, Alexa488-FN fluorescence, cherry-picks, dose response (AID 1035475);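 further: AH1F fibroblasts incorporating labeled fibronectin into their extracellular matrix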

SMILES: C=C1C(=O)O[C@@H]2C[C@@H](C)[C@@H]3C=CC(=O)[C@@]3(C)[C@@H](O)[C@H]12
- outcome: inactive
